In PubChem BioAssay one finds z-score and composite z-score data, which are given here for four compounds.

Activity calls are given as the source filed them.

The nature of test [1]: optical density shifts of acrAB sulA E. coli – strain DRC41, OD650, 48 h, E. coli filamentation inducer project, primary screen (AID 1152).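 Note: E. coli MC1000 strain DRC41 lacking acrAB efflux pump and sulA.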 The conditions noted are these: higher = more signal, called active from +8 up or from −8 down.
Test [2] in a line: probe aLefty1 binding on compound microarray – biochemical, small-molecule microarray, 635/667 nm fluorescence, primary screen (AID 1153).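 Note: score merges spot fluorescence with signal-to-noise ratio from the scanned slide images.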 Particulars: higher = more signal.
Test [3] can be described thus: plasmodial surface anion channel blockers, osmotic lysis – cell-based, P. falciparum Indochina, OD700, 1 h, primary screen (AID 1154). The conditions noted are these: P. falciparum Indochina infected RBC osmotic lysis, higher = more signal, called active from +8 up or from −8 down.
A short description of test [4]: plasmodial surface anion channel blockers, osmotic lysis – cell-based, P. falciparum Indochina, OD700, 2 h, primary screen (AID 1155).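 Note: lysis reports solute entry through the parasite surface anion channel PSAC.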 The conditions noted are these: P. falciparum Indochina infected erythrocytes, higher = more signal, called active from +8 up or from −8 down.
Test [5] in a line: changes in parasitized red cell lysis, either direction – P. falciparum Indochina, OD700, 3 h, PSAC antagonist project, primary screen (AID 1156). The conditions noted are these: P. falciparum-infected erythrocytes, osmotic lysis, higher = more signal, called active from +8 up or from −8 down.
The nature of test [6]: plasmodial surface anion channel blockers, osmotic lysis – cell-based, P. falciparum Indochina, OD700, 18 h, primary screen (AID 1157). The conditions noted are these: P. falciparum Indochina infected erythrocytes, osmotic lysis OD700, 18 h; higher = more signal, called active from +8 up or from −8 down.
Test [7] in a line: S6 kinase pathway phospho-S6 level changes – cell-based, A549, cytoblot, luminescence, serum-stimulated, primary screen (AID 1158).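 Note: serum-stimulated A549 lung adenocarcinoma cells; signal is phosphorylated S6 detected by cytoblot immunostaining with HRP secondary.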 The conditions noted are these: 5 h, higher = more signal.
For test [8], the target named is NADPH oxidase 2 (Homo sapiens) (UniProt P04839). Kind of test: compounds shifting NOX2 Amplex Red fluorescence – cell-based, HEK293-NOX2, PMA-stimulated, NOX inhibitor project, primary screen (AID 1159). Note: test concentration not given here. The conditions noted are these: 45 min, higher = more signal, called active from +8 up or from −8 down.
Test [9] has as its target NADPH oxidase 4 (Homo sapiens) (UniProt Q9NPH5). Nature of the test: compounds shifting NOX4 Amplex Red fluorescence – cell-based, HEK293-NOX4, tetracycline-induced, NOX inhibitor project, primary screen (AID 1160). The conditions noted are these: HEK293-NOX4, Amplex Red H2O2 fluorescence, 45 min; higher = more signal, called active from +8 up or from −8 down.
In test [10] the target is NADPH oxidase 5 (Homo sapiens) (UniProt Q96PH1). Kind of test: compounds shifting NOX5 Amplex Red fluorescence – cell-based, HEK293-NOX5, NOX inhibitor project, primary screen (AID 1161). The conditions noted are these: HEK293-NOX5, ionomycin, 45 min, higher = more signal.
A short description of test [11]: compound effects on lung adenocarcinoma cell viability – A549, calcein-AM fluorescence, 48 h, basal, profiling panel (AID 1162). Note: test concentration not given here. Particulars: higher = more signal.
Test [12] in a line: compound effects on differentiated 3T3-L1 adipocyte viability – cell-based, 3T3-L1 adipocytes, calcein-AM fluorescence, 48 h, basal, profiling panel (AID 1163). Note: test concentration not given here. The conditions noted are these: 3T3-L1 adipocytes viability, higher = more signal.
A short description of test [13]: compound effects on hepatocellular carcinoma cell viability – HepG2, calcein-AM fluorescence, 48 h, basal, profiling panel (AID 1164). Note: test concentration not given here. The conditions noted are these: higher = more signal.
The nature of test [14]: compound effects on multiple myeloma cell viability – MM1S, calcein-AM fluorescence, 48 h, basal, profiling panel (AID 1165).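 Note: viability of MM1S multiple myeloma cells under basal unstimulated conditions; test concentration not given here.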 Particulars: higher = more signal.
Test [15] can be described thus: calcein-AM signal in unstimulated myeloma cells – cell-based, calcein-AM fluorescence, 48 h, PK04 Diversity Set, profiling panel (AID 1166).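 Note: cells grown under basal conditions without added stimulus; test concentration not given here.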 The conditions noted are these: RPMI8226 myeloma viability, higher = more signal.
A short description of test [16]: JC-1 mitochondrial signal, unstimulated HepG2 cells – cell-based, JC-1 fluorescence, 24 h, 100 nL compound, profiling panel (AID 1167). Note: test concentration not given here. The conditions noted are these: HepG2 mitochondrial potential, higher = more signal.
The nature of test [17]: JC-1 mitochondrial signal, unstimulated adipocytes – cell-based, JC-1 fluorescence, 3T3-L1 adipocytes, 24 h, 100 nL compound, profiling panel (AID 1168). Note: test concentration not given here. The conditions noted are these: JC-1 mitochondrial fluorescence, higher = more signal, called active from +8 up or from −8 down.
Test [18] is described as follows: JC-1 mitochondrial signal, unstimulated myeloma cells – cell-based, JC-1 fluorescence, RPMI8226, 24 h, 100 nL compound, profiling panel (AID 1169). Note: test concentration not given here. The conditions noted are these: JC-1 mitochondrial potential fluorescence, higher = more signal.
Test [19] can be described thus: JC-1 mitochondrial signal, unstimulated MM1S myeloma – cell-based, JC-1 fluorescence, 24 h, 100 nL compound, profiling panel (AID 1170). Note: test concentration not given here. Particulars: MM1S mitochondrial potential, higher = more signal.
Test [20] in a line: resazurin metabolic signal in A549 cells – cell-based, resazurin fluorescence, 24 h, PK04 Diversity Set, profiling panel (AID 1171). Note: test concentration not given here. Particulars: A549 viability, higher = more signal, called active from +8 up or from −8 down. (In general: The colour change of resazurin is a common sign of viable cells or microbes.)

Sequence of NADPH oxidase 2 (Homo sapiens) (P04839 whole entry, looked up): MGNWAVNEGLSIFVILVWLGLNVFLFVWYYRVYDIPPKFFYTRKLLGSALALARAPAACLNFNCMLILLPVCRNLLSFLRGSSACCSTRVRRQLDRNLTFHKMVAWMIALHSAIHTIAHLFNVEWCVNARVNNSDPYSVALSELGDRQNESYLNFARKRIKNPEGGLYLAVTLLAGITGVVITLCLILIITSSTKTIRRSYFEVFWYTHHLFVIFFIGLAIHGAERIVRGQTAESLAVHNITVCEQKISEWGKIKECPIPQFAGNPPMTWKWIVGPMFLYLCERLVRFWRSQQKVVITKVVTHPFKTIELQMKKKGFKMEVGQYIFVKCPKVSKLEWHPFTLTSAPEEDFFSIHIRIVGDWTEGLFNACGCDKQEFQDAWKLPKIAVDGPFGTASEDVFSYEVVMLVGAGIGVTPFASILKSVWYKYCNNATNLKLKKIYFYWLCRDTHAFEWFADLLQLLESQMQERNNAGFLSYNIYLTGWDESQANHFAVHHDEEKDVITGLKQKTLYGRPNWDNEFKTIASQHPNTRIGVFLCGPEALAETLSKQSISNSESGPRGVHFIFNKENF
Sequence of NADPH oxidase 4 (Homo sapiens) (Q9NPH5 whole entry, looked up): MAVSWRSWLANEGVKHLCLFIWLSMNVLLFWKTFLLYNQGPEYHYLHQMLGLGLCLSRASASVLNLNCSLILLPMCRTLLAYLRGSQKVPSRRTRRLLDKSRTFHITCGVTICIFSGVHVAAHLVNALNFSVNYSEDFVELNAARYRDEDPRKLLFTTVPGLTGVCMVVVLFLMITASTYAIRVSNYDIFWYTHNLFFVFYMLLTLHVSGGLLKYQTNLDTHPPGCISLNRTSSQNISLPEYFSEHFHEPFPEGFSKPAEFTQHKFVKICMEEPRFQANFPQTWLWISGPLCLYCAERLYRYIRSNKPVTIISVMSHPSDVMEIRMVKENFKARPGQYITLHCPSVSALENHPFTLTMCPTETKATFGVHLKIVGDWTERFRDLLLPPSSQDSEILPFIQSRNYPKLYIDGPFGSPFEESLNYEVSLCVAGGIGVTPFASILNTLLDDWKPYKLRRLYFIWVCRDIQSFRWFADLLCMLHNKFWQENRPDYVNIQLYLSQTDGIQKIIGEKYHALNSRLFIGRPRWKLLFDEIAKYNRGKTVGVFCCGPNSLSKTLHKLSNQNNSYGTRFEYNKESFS
Sequence of NADPH oxidase 5 (Homo sapiens) (Q96PH1 whole entry, looked up): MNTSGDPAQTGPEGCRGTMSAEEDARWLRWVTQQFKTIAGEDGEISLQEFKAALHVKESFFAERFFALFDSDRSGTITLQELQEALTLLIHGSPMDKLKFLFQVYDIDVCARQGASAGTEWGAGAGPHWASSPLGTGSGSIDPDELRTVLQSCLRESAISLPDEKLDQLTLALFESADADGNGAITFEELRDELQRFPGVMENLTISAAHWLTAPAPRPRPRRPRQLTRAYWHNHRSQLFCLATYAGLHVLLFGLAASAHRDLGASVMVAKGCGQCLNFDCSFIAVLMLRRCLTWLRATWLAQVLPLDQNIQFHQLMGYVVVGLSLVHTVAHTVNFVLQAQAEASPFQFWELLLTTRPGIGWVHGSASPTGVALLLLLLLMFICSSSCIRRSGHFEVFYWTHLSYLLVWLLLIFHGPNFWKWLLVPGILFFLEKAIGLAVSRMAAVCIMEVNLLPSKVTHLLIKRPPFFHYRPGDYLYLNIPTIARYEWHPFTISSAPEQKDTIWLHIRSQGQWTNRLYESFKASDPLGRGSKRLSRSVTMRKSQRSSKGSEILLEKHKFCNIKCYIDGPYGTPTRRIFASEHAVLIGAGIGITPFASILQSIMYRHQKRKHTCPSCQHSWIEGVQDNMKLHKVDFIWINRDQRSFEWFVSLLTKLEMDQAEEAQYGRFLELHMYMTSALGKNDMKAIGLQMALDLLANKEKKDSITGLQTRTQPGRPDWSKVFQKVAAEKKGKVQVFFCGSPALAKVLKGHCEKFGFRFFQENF

Regarding `O=C1C[C@@H](O)[C@@H](O)[C@@H]2[C@@H]3C(=O)N(Cc4ccc5c(c4)OCO5)C(=O)[C@@H]3CC[C@@H]12`, the z-score in [1] was 0.306 (inactive); in test [3], 4.63 (inactive); in test [4], 0.632 (inactive); in test [5], 0.311 (inactive); in test [6] it was 0.182 (inactive); in test [7] it was -0.352. Also, the z-score in test [8] was 0.323 (inactive); in [9], -0.209 (inactive); in [10] it was -0.246; in test [11] it was 0.254; in test [12], 0.797; in test [13], 0.0538. For the same compound, the z-score in test [14] is 0.339; in test [15], -0.205; in [16], -0.32; in [17], -0.409 (inactive); in [18], -0.893; in [19], 0.358. Besides, the z-score in test [20] was -0.14 (inactive). Further, in test [2], the composite z-score was -0.103.
For the compound `C=CCNC(=O)[C@H]1[C@@H]2C(=O)O[C@@H](c3ccccc3)[C@@H](c3ccccc3)N2[C@@H](c2ccc(O)cc2)[C@]12C(=O)N(C(=O)OCCOC)c1ccc(C#CC3=CCCCC3)cc12`, the z-score in test [1] was -0.383 (inactive); in test [3] it was 1.65 (inactive); in [4] it was 0.929 (inactive); in test [5], 0.0207 (inactive); in [6], 0.506 (inactive); in test [7], -0.25. Also, the z-score in test [8] was 1.96 (inactive); in test [9], -0.149 (inactive); in [10], 1.47; in [11], -1.1; in test [12] it was 0.537; in test [13], -0.444. The z-score was -2.53 in [14]; -3.23 in [15]; -1.47 in [16]; -0.777 (inactive) in test [17]; -0.611 in test [18]; -0.324 in [19]. For the same compound, the z-score in test [20] is 0.512 (inactive). For the same compound, the composite z-score in test [2] turned out to be 1.81.
As to `COCCOC(=O)N1C(=O)[C@@]2(c3cc(C#CC4(O)CCCCCC4)ccc31)[C@H](c1ccc(OCCO)cc1)N1[C@H](c3ccccc3)[C@H](c3ccccc3)OC(=O)[C@H]1[C@@H]2C(=O)NC[C@H](O)c1ccccc1`, the z-score in test [1] was 1.02 (inactive); in test [3] it was 2.18 (inactive); in [4], 0.524 (inactive); in test [5], 0.735 (inactive); in test [6], -0.494 (inactive); in test [7], 1.47. Besides, the z-score is 1.79 (inactive) in test [8]; 0.858 (inactive) in test [9]; -1.31 in [10]; 0.358 in test [11]; 1.62 in test [12]; -0.063 in test [13]. Further, the z-score in test [14] is -1.25; in test [15] it was -1.84; in test [16] it was -1.67; in test [17], 0.0493 (inactive); in [18], -0.924; in test [19], -1.47. The z-score in test [20] was 0.702 (inactive). The compound also gave a composite z-score in [2] of 0.43.
Take `CC(C)=CCCC(C)=CCON=C1C[C@@H](O)[C@@H](O)[C@@H]2[C@@H]3C(=O)N(C[C@@H]4CCCO4)C(=O)[C@@H]3CC[C@@H]12`: the z-score in [1] was 0.381 (inactive); in [3] it was 1.53 (inactive); in [4], 0.767 (inactive); in test [5] it was 0.369 (inactive); in test [6] it was 0.549 (inactive); in test [7], -0.622. The z-score in test [8] was 0.752 (inactive); in test [9] it was 0.604 (inactive); in test [10] it was 0.0838; in test [11], 0.113; in test [12] it was -0.833; in [13] it was -0.315. Moreover, the z-score is 0.182 in [14]; -0.0114 in [15]; -1.31 in test [16]; 0.729 (inactive) in test [17]; -0.495 in test [18]; -0.761 in test [19]. Also, the z-score in [20] was 0.0805 (inactive). Further, the composite z-score in test [2] worked out at 0.0371.
